Where “and” joins values, the source holds several entries; their conditions need not be identical. Equal entries are not always repeated. This is part of a sample that, as a whole, favours compounds with a hit. Of some 83,000 tested, about 20% had one in any assay.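 Single-concentration screen, 48 h exposure, 96-well plates. Endpoint: percent growth. Below 10 = active.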 Calls of active or inactive are those of the source.

In this experiment the test system is MDA-MB-468 breast. Put plainly: NCI-60 one-dose screen, 48 h (100 = growth as untreated, 0 = no growth, -100 = all killed). The note with it: 10 µM unless noted.
In the case of `COc1ccc(/C=C\c2cc(OC)c(OC)c(OC)c2)c(NS(=O)(=O)c2ccc(C(C)(C)C)cc2)c1O`, the growth is 38.9% (inactive).
Turning to `COc1cc2c(cc1-c1c(C)noc1C)ncc1nc(C3CCOCC3)n([C@@H](C)COC(F)F)c12`, the growth is 47.5% (inactive).
As for `CN1NC(c2ccccc2)NN(C)C1=O`, the figure is 108% (inactive).
As for `CN1CCN(Cc2ccc(NC(=O)c3cncc(C#Cc4cnc(N)nc4)c3)cc2C(F)(F)F)CC1`, the figure is 36% (inactive).
As for `Nc1ncnc2c1ncn2C1OC(CO)C(O)C1O` (stereo not drawn), the figure is 116% (inactive) and -13.3% (active); as for `COc1cc(/C=C/c2cc(/C=C/c3ccc(O)c(OC)c3)n(C(=O)Nc3ccccc3Cl)n2)ccc1O`, -24.2% (active); as for `O=C1/C(=C/c2cccs2)CCC/C1=C\c1cccs1`, -45.5% (active).
In the case of `COc1cc(C2Nc3ccccc3S2)cc(CN2CCOCC2)c1O` (stereo not drawn), the growth is 26.3% (inactive).
As for `Cn1cc(-c2csc(-c3c[nH]c4ccc(Br)cc34)n2)c2ccnc(Cl)c21`, the figure is 14% (inactive); as for `CCN1C(=O)N(CC)C2C1NC(=S)N2/N=C/C=C/c1ccccc1` (stereo not drawn), 3.7% (active).
In the case of `O=C(Nc1cccc(-n2ccc3c(NC(=O)c4ccccc4)nccc32)c1)Nc1ccc(Cl)c(C(F)(F)F)c1` it was -3.83% (active); in that of `O=C1Nc2c(ccc(Cl)c2Cl)/C1=C\c1ccc(C(F)(F)F)cc1`, 92.8% (inactive); in that of `CCOc1ccc2c(c1)CN(Cc1ccc(Cl)cc1)CO2`, 57.2% (inactive).

Source of the values: PubChem BioAssay (NCI).
